Compound activity deposited in PubChem BioAssay by National Center for Advancing Translational Sciences (NCATS).
Rows were chosen to be rich in hits. Some 1% of all compounds tested hit in one or more screens of this group.
RXFP1 agonist: qHTS Assay for Agonists of the Relaxin Receptor RXFP1; Relaxin receptor 1 (Homo sapiens), Q9HBX9; HEK293T-RXFP1 cAMP TR-FRET, 30 min; response scale: percent of porcine relaxin response, buffer zero; Potency, µM (doses to about 57.5 µM), actives largely listed as activators; 0.3% of 370,000 active; AID 2676, 2010; also: nearly all actives have a fitted effect of over 60% in size
Target sequence (Q9HBX9 whole entry, looked up): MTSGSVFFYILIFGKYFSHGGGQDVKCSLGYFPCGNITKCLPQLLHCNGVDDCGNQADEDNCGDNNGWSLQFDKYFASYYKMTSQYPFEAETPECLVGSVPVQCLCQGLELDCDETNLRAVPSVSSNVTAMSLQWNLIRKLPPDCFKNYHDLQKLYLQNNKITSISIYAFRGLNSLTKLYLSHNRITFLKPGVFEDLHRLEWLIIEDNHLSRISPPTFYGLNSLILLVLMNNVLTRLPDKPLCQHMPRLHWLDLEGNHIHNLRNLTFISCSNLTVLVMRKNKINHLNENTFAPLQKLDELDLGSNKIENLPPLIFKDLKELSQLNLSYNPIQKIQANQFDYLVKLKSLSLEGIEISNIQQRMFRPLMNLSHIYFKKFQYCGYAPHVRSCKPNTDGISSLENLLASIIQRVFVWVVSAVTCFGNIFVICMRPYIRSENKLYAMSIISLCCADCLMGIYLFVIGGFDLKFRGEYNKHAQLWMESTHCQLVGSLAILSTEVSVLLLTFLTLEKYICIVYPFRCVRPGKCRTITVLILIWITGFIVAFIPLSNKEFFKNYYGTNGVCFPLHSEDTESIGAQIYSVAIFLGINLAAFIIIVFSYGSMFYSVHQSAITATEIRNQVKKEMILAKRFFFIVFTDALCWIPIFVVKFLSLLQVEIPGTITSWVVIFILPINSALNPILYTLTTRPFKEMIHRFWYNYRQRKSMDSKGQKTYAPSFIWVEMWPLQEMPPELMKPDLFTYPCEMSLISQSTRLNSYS
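HEK293 cells stably expressing RXFP1, treated 30 min at 37C with compounds plus PDE4 inhibitor Ro 20174; cAMP measured by HTRF TR-FRET. Normalized to buffer and 29 nM porcine relaxin; EC50 by Hill fit.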
RXFP1 antagonist: qHTS Assay for Antagonists of the Relaxin Receptor RXFP1. Relaxin receptor 1 (Homo sapiens), Q9HBX9. AID 1259400, 2018. 0.59% of 350,000 active. HEK293-RXFP1, relaxin-stimulated cAMP HTRF, 30 min; hits give low values. activity change, negative = inhibition, % at 57.5 µM;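 active = activity change of -60% or lower, but not beyond a set lower limit; inconclusive = change between -60% and -40%, or beyond the set limit; inactive = change above -40%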
gsp ag: qHTS for Agonist of gsp, the Etiologic Mutation Responsible for Fibrous Dysplasia/McCune-Albright Syndrome: qHTS. Potency, µM (doses to about 76.9 µM), actives largely listed as activators. gsp mutant cells, cAMP HTRF, 30 min. 0.13% of 340,000 active; active = well fitted activation curve with a large enough effect; inconclusive = small, poorly fitted or top-dose-only effect, or another doubt; inactive = no such curve, though single readings can be large or run the other way; cell line not stated here;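 also: phosphodiesterase inhibitor Ro 20-1724 added with compounds to block cAMP breakdown; nearly all actives have a fitted effect of over 60% in size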
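Cells stably selected in G418 were plated at 2000/well, grown 16-24 hr, then given compounds in DMSO with the PDE inhibitor […] (300 uM solution added) for 30 min at 37C; cAMP was read by HTRF.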
gsp antag: qHTS for Antagonists of gsp, the Etiologic Mutation Responsible for Fibrous Dysplasia/McCune-Albright Syndrome: qHTS; AID 624288, 2012; Potency, µM (series often up to 76.9 µM), hits mostly inhibitors; 0.4% of 340,000 active; gsp-mutant cells, cAMP HTRF, 30 min; calls by dose curve; cell line not stated here;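 also: intracellular cAMP measured with PDE inhibitor Ro 20-1724 present during compound exposure; nearly all actives have a fitted effect of over 65% in size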
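HTRF cAMP measurement after 30 min RT detection following 30 min, 37C compound treatment alongside […] (added as 300 uM solution) in G418-selected cells seeded at 2000/well and grown 16–24 h.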
miR-21 act: qHTS Assay for Modulators of miRNAs and/orActivators of miR-21. AID 2288, 2010. HeLa miR-21 FLuc reporter, luciferase, 48 h. Potency, µM (series often up to 38.3 µM), usual class: activators. 340,000 tested, under 10 active;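 also: miR-21 action dims this reporter so a rising signal means less miR-21 action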
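Using DMEM plus 10% FBS, HeLa miR-21-FLuc cells are incubated with test compounds (final up to about 40uM) for 48 hours; firefly luciferase signal is then imaged following reagent-mediated lysis.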
Luc counter: Counterscreen for Luciferase (Kinase-Glo TM) Inhibition; Kinase-Glo luciferase, ATP luminescence, 8 min; Luciferin 4-monooxygenase (Photuris pensylvanica), Q27757; Potency, µM (doses to about 38.3 µM), hits mostly inhibitors; AID 1379, 2008; 0.28% of 200,000 active; also: nearly all actives have a fitted effect of over 60% in size
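Recombinant Kinase-Glo luciferase, 10 uM ATP (linear range), luciferin; imidazole pH 7.2 / KCl / MgCl2 / Tween / BSA buffer; 8 min RT; luminescence.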
A number is an active result; 0 = inactive; ? = inconclusive; - = no result given; ! = a repeat was not active; [ ] = remark or other dose. Unless noted, calls follow the shape of the dose curve; as a rule, active = well fitted curve in the direction sought with a large enough effect; inconclusive = small, poorly fitted or top-dose-only effect, or another doubt; inactive = no such curve, though single readings can be large; an effect the other way counts as inactive or inconclusive.

SMILES	RXFP1 agonist	RXFP1 antagonist	gsp ag	gsp antag	miR-21 act	Luc counter
CCCCNc1c(-c2cccc(-c3cc(C(C)=O)cs3)c2)nc2cc(C)ccn12	0	-	0	32µM	-	-
S=C(NCC1CCCO1)N1CCN(c2nc(-c3ccc(Cl)cc3)cs2)CC1 (stereo not drawn)	0	0	0[15.4 µM]	50µM	0	0
O=c1c2ccccc2nc2c3ccccc3cnn12	0	0	0	0	0	0
O=C(Cc1cccc2ccccc12)NC(NC(=S)Nc1ccccc1Cl)C(Cl)(Cl)Cl (stereo not drawn)	0	-63	0	0	0	0
COC(=O)C1=C(C)NC(C)=C(C(=O)OCCN(C)Cc2ccccc2)C1c1cccc([N+](=O)[O-])c1 (stereo not drawn)	0	-76	-	0	0	0
CCn1c2c(c(=N)c3c1CCC3)CCCC2	0	0	0[15.4 µM]	0	0	-
CCN(CC)S(=O)(=O)c1cc(NC(=O)c2ccc3c(c2)NC(=O)C(C)S3)ccc1C (stereo not drawn)	0	-76	0	?	-	-
CN(Cc1ccccc1F)c1nc(-c2cccs2)nc2ccccc12	0	0	0[15.4 µM]	11µM	0	0
Cc1nc(SC2CCOC2=O)c2c(C)c(C)sc2n1 (stereo not drawn)	?	0	20µM	0	0	0
Cc1csc(Sc2nc3c(c(=O)[nH]c(=O)n3C)n2Cc2ccccc2Cl)n1	0	0	0	40µM	0	-
Cc1nc(S/C(=C/c2ccc(-c3cc(Cl)ccc3C)o2)C(=O)O)n[nH]1	0	0	0	28µM	0	-
CCc1ccc(NCc2cc3cc4c(cc3n(CC(=O)Nc3ccccc3C)c2=O)OCCO4)cc1	0	-	-	-	0	-
O=C(NN1CC(C(=O)OCc2ccc(Br)cc2)CC1=O)c1ccccc1 (stereo not drawn)	0	0	0	0	0	-
COc1ccc(NC(=O)c2oc3ccccc3c2NC(=O)Cc2cccs2)c(OC)c1	0	-	-	-	0	-
CCCOC(=O)c1c(NC(=O)C2c3ccccc3Oc3ccccc32)sc2c1CCCC2	0	0	-	-	0	-
CCCCCCSc1cc(-c2nc3cc(C)ccn3c2NCCCC)ccc1OC	0	-	-	0	-	-
CCc1ccc(-n2nc(C)c3c(C(=O)Nc4cc(C)ccc4C)cc(C)nc32)cc1	0	0	-	-	0	-
CCc1ccc(-c2ccc3nnc(SCC(=O)NCC4CCCO4)n3n2)cc1 (stereo not drawn)	0	0	0[15.4 µM]	0	-	-
COc1ccc(NC(=O)c2cc(-c3ccc(C)o3)nc3ccccc23)cc1OC	0	0	0	0	0	6.3µM
N#CSCC(=O)O	-	0	-	-	-	-
CCOC(=O)c1cc(-c2ccccc2)n(-c2cccc(C(=O)N(C)c3ccc(C)cc3)c2)c1C	0	-63	-	-	?	-
COc1ccc([C@]23Cc4ccccc4C(O2)C2=C(CC4(CCCCC4)OC2=O)O3)cc1	0[11.5 µM]	-	-	-	0[7.66 µM]	-
Cc1cc(C)cc(N(C(=O)c2csnn2)C(C(=O)NC2CCCCC2)c2ccncc2)c1 (stereo not drawn)	0	0	0[15.4 µM]	0	0	-
COc1ccc(NC(=O)CN(C)CC(=O)N2CCCCCC2)cc1	0	-90	0[15.4 µM]	0	-	-
CSc1nnc(CCCCCNC(=O)OC(C)(C)C)o1	0	0	0[15.4 µM]	0	0	-
SMILES	RXFP1 agonist	RXFP1 antagonist	gsp ag	gsp antag	miR-21 act	Luc counter
Cc1ccc(CNC(=O)c2nc(S(=O)(=O)Cc3ccc(C)cc3)ncc2Cl)cc1	0	-	-	-	0	-
O=C(Nc1ccccn1)c1ccc2c(c1)OCO2	0	0	0	0	0	11µM
Cc1cccc(CS(=O)(=O)c2ncc(Cl)c(C(=O)NCc3ccc4c(c3)OCO4)n2)c1	0	-87	0	0	?	-
CCCCCCCCCn1c2c(c(=N)c3c1CCC3)CCCC2	0	-81	?	0	?	0
COc1cc(CN(C(=O)COc2ccccc2)c2ccccn2)cc(OC)c1OC	0	-	-	-	0	-
O=C(O)[C@@H]1[C@@H]2C[C@H]3c4[nH]c5ccccc5c4CCN3C[C@@H]2CC[C@@H]1O	-	-	-	-	-	0
COCCn1c(C)cc(C(=O)CSc2n[nH]c(N)n2)c1C	0	0	0	0	0	0
O=[N+]([O-])c1ccc(Sc2cccc[n+]2[O-])c2nonc12	0	?	0[15.4 µM]	35µM	?	-
Cc1ccc(N/N=C(/Sc2nnnn2-c2ccccc2)C(=O)c2ccccc2)cc1	0	-	0	25µM	0	0
Cc1cc(CNC(=O)COc2ccccc2)c2ccccc2n1	0	0	0[15.4 µM]	0	0	0
Cc1nc(S/C(=C/c2ccc(-c3ccc(Cl)cc3)o2)C(=O)O)n[nH]1	0	0	0	0	0	0
Cc1nn2c(=O)cc(COC(=O)c3ccc(NC(=O)c4cccs4)cc3)nc2s1	0	0	-	-	0	-
Cc1ccc(-c2ccc3nnc(SCC(=O)NCC4CCCO4)n3n2)cc1 (stereo not drawn)	25µM	0	0	0	0	0
CC(C)CCn1c(=O)c2ccccc2n2c(CCC(=O)NC3CCN(Cc4ccccc4)CC3)nnc12	0	0	0	0	0	-
CCc1cccc2c(C(=O)COC(=O)[C@@H]3CC(O)CN3S(=O)(=O)c3ccccc3[N+](=O)[O-])c[nH]c12 (stereo partly drawn)	-	-80	0	0	-	-
CCOC(=O)CN1C(=O)N[C@@H](c2ccccc2)[C@H](C(=O)OC)[C@H]1C	-	-	-	-	-	0[7.66 µM]
O=C(OCc1nnc(-c2ccccc2)o1)c1ccc(Br)o1	0	-73	0[15.4 µM]	0	-	-
Cc1ccc(-c2nn(-c3ccccc3)cc2/C=N/n2c(-c3cccs3)n[nH]c2=S)cc1	0	-96	0[15.4 µM]	?	0	-
N#Cc1ccc2c(c1)C[C@]1(CCCCN3C(=O)c4ccccc4C3=O)Oc3c(c(=O)oc4ccc(F)cc34)C2O1	0[11.5 µM]	-	-	-	0[7.66 µM]	-
O=C1/C(=C/c2ccccc2)SC(=S)N1CC(=O)N1CCCCC1c1cccnc1 (stereo not drawn)	0	0	0	40µM	0	-
O=C(OCc1nnc(-c2ccccc2)o1)c1ccc([N+](=O)[O-])o1	0	0	0[15.4 µM]	0	-	-
CSC1=C(C#N)C(c2ccc3c(c2)OCO3)C2=C(CCCC2=O)N1 (stereo not drawn)	0	0	0	0	0	0
